Compounds with a hit are over-represented: about 2.3% of the library has one in this group of screens.
Tau ThT inhib: inhibitors of human tau fibril formation, thioflavin T binding. P10636. recombinant tau K18 P301L, heparin-induced fibrillization, ThT fluorescence. Potency, µM (titrated, usually from 57.4 µM), inactives show at the highest dose activity, negative = inhibition, actives largely listed as inhibitors. 270,000 tested, 2.1% active; also: potency is read from the fitted curve at half-maximal effect; nearly all actives have a fitted effect of over 55% in size
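K18 P301L tau (15 uM + 0.24 uM Alexa 594-tagged), heparin 20 uM, NaOAc pH 7, 6 h 37 C; ThT 30 uM, 1 h RT, ex 450/em 510 nm.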
Tau fibril FP: tau fibrillization inhibition (FP). 280,000 tested, 0.39% active. AID 1468. P10636. Potency, µM (top dose mostly 57.7 µM), for inactives: at the highest dose activity, negative = inhibition, hits mostly inhibitors. K18 P301L tau heparin fibrillization, Alexa594 FP, 6 h; also: potency is read from the fitted curve at half-maximal effect; nearly all actives have a fitted effect of over 55% in size
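Recombinant K18 P301L […], labeled with Alexa 594 at 0.24 uM over 15 uM unlabeled; heparin inducer 20 uM final; 37 C, 6 hr; FP endpoint.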
FBPA coupling cs: coupling enzyme interference in Giardia aldolase counter-screen | coupling enzyme system counterscreen, AmpLite Red fluorescence | activity change, negative = inhibition, % at 58.2 µM, hits read low | 290,000 tested, 0.67% active; in the data active = activity change below about -30%
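Compounds tested against the coupling enzymes alone at 57.5 uM final; readout was AmpLite Red fluorescence (525/598 nm) after 20 min at RT.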
Tau fluor counter: counter-screen for tau fibril formation inhibitors. tau K18 P301L Alexa594 fluorescence, heparin fibrillization. 280,000 tested, 0.93% active. Potency, µM (doses to about 57.7 µM), without a hit: at the top dose activity change, negative = decrease. AID 1463; also: potency is read from the fitted curve at half-maximal effect; nearly all actives have a fitted effect of over 55% in size
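Human tau K18 P301L (15 uM unlabeled, 0.24 uM Alexa 594-labeled) in 100 mM sodium acetate pH 7 with 20 uM heparin, 6 hr at 37 C. ThT 30 uM added, 1 hr ambient; Alexa 594 FP and total fluorescence read at 555/632 nm.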
USP1-UAF1 inh: blocks the human USP1/UAF1 deubiquitinase complex; O94782; recombinant USP1/UAF1, Ub-Rhodamine cleavage fluorescence; Potency, µM (highest dose often 57.1 µM), inactives show at the highest dose activity change, negative = inhibition, hits mostly inhibitors; 390,000 tested, 0.23% active; AID 743255; also: potency is read from the fitted curve at half-maximal effect; nearly all actives have a fitted effect of over 60% in size
Target sequence (O94782 whole entry, looked up): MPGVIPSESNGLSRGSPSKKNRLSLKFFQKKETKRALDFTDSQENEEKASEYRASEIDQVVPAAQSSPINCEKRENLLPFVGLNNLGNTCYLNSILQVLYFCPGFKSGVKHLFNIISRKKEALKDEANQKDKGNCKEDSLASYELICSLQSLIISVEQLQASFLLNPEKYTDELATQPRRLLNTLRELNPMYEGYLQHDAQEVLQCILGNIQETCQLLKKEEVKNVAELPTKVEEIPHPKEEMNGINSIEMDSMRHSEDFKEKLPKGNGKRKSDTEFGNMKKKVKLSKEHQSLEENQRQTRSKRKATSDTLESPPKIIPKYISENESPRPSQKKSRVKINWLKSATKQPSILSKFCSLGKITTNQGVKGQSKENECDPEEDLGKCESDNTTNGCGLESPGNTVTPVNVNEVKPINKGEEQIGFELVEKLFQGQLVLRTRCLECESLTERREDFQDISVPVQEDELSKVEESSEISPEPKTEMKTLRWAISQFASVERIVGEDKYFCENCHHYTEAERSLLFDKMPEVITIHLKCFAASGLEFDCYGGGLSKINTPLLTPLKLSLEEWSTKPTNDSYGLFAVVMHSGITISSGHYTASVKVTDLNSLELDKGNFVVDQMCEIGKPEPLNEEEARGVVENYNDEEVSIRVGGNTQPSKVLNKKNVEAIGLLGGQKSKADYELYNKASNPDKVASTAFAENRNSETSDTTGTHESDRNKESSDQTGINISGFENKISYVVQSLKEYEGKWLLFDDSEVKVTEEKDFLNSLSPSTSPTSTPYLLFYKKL
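Step one: compound is pinned into 1nM USP1/UAF1 in HEPES pH 7.8 buffer with TCEP. Step two: 15 min room-temperature incubation. Step three: Ub-Rho (150nM final) starts cleavage, tracked by fluorescence over six one-minute reads.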
Starred values were filed as active, the others as inactive; [ ] = another dose, or the depositor's remark. Unless noted, calls follow the shape of the dose curve; as a rule, active = well fitted curve in the direction sought with a large enough effect; inconclusive = small, poorly fitted or top-dose-only effect, or another doubt; inactive = no such curve, though single readings can be large; an effect the other way counts as inactive or inconclusive. % is scaled to controls: 0 for no effect and ±100 for the full control effect.

Results for CCN(CCO)c1ccc(NC(=S)Nc2cccc(S(=O)(=O)N(C)C)c2)cc1 ?
Tau ThT inhib: 14µM*; Tau fibril FP: inconclusive; FBPA coupling cs: -41*; Tau fluor counter: inconclusive; USP1-UAF1 inh: -26%

Results for COc1ccccc1N1CCN(c2ncnc3c2c(-c2ccccc2)cn3-c2cccc(C)c2)CC1 ?
Tau ThT inhib: -11%; Tau fibril FP: 6%; Tau fluor counter: -7%; USP1-UAF1 inh: -11%

Results for COc1cccc(OC)c1C(=O)NC(=S)Nc1cc(-c2nc3ccccc3[nH]2)ccc1Cl ?
Tau ThT inhib: 8%; Tau fibril FP: inconclusive; FBPA coupling cs: 5; Tau fluor counter: -17%; USP1-UAF1 inh: -8%

Results for CCCCOC(=O)c1ccc(NC(=O)Nc2ccc(OC)c(OC)c2)cc1 ?
Tau ThT inhib: inconclusive; Tau fibril FP: -9%; FBPA coupling cs: -1; Tau fluor counter: 6.3µM*[quencher]; USP1-UAF1 inh: -24%

How did Cc1cccc(NC(=O)COc2ccc(/C=C\c3[nH]c(=O)[nH]c(=O)c3[N+](=O)[O-])cc2)c1 do in these assays?
Tau ThT inhib: 10µM*; Tau fibril FP: -6%; FBPA coupling cs: 7; Tau fluor counter: 0%; USP1-UAF1 inh: inconclusive

How did Cc1cccc(-c2nc(Nc3ccc(N4CCOCC4)cc3)c3ccccc3n2)c1 do in these assays?
Tau ThT inhib: inconclusive; Tau fibril FP: inconclusive; FBPA coupling cs: -4; Tau fluor counter: 11µM*[quencher]; USP1-UAF1 inh: -19%

Results for CC(C)(C)NC(=O)COC(=O)c1cc(F)c(F)cc1Cl ?
Tau ThT inhib: -11%; Tau fibril FP: 4%; FBPA coupling cs: -61*; Tau fluor counter: -2%; USP1-UAF1 inh: -13%

What do the screens show for `COC(=O)Cn1c(=O)c2c(n(Cc3ccccc3)c1=O)N/C(=C/c1ccc(Br)cc1)C2=O`?
Tau ThT inhib: 16µM*; Tau fibril FP: 9%; FBPA coupling cs: 1; Tau fluor counter: inconclusive; USP1-UAF1 inh: inconclusive

How did NS(=O)(=O)c1ccc(NN=C2CCN(Cc3ccccc3)CC2)c([N+](=O)[O-])c1 do in these assays?
Tau ThT inhib: 25µM*; Tau fibril FP: 12%; FBPA coupling cs: 0; Tau fluor counter: -27%; USP1-UAF1 inh: 7%

What do the screens show for `COc1ccc(C2C(C(=O)/C=C/c3ccco3)=C(O)C(=O)N2CCN2CCOCC2)cc1` (centres undefined)?
Tau ThT inhib: inconclusive; Tau fibril FP: inconclusive; FBPA coupling cs: -24; Tau fluor counter: -12%; USP1-UAF1 inh: -9%

How did COc1ccc(CC(=O)NNC2=Nc3cccc4cccc2c34)cc1OC do in these assays?
Tau fibril FP: inconclusive; FBPA coupling cs: 0; Tau fluor counter: inconclusive; USP1-UAF1 inh: -21%

What do the screens show for `O=C(NCc1ccccc1F)C(=O)NCC1CCCN1S(=O)(=O)c1ccccc1` (centres undefined)?
USP1-UAF1 inh: -10%

How did CCCN1C/C(=C/c2ccc3c(c2)OCO3)C(=O)/C(=C/c2ccc3c(c2)OCO3)C1 do in these assays?
Tau ThT inhib: 22µM*; Tau fibril FP: inconclusive; FBPA coupling cs: 1; Tau fluor counter: -22%; USP1-UAF1 inh: 0%

What do the screens show for `C(=N\NC1=Nc2cccc3cccc1c23)/c1cccnc1`?
Tau ThT inhib: 2.8µM*; Tau fibril FP: 13%; FBPA coupling cs: -21; Tau fluor counter: -26%; USP1-UAF1 inh: -12%

Results for CCOC(=O)CN1C(=O)C(=O)c2cccc(C)c21 ?
Tau ThT inhib: -13%; Tau fibril FP: inconclusive; FBPA coupling cs: -48*; Tau fluor counter: -5%; USP1-UAF1 inh: -24%

Results for COc1ccc(-c2cc(-c3ccccc3O)[nH]n2)cc1 ?
Tau ThT inhib: -18%; Tau fibril FP: 8%; FBPA coupling cs: -1; Tau fluor counter: -5%; USP1-UAF1 inh: -27%

What do the screens show for `Cc1ccc2[nH]c(-c3cccc(F)c3)cc(=O)c2c1`?
Tau ThT inhib: -18%[126 µM]; Tau fibril FP: inconclusive; FBPA coupling cs: -1; Tau fluor counter: -24%[126 µM]; USP1-UAF1 inh: -24%

What do the screens show for `COc1ccc(N/C=C/C(=O)c2sc(-c3ccccc3)nc2C)cc1`?
Tau ThT inhib: 2.5µM*; Tau fibril FP: 8%; FBPA coupling cs: 3; Tau fluor counter: inconclusive; USP1-UAF1 inh: inconclusive

How did CC(=O)N1/C(=C/c2ccc(N(C)C)cc2)C(=O)c2ccccc21 do in these assays?
Tau ThT inhib: 10µM*; Tau fibril FP: -12%; FBPA coupling cs: -3; Tau fluor counter: 10µM*[quencher]; USP1-UAF1 inh: -11%

What do the screens show for `O=C(Nc1ccccc1F)c1ccc2c(Cl)c3c(nc2c1)CCC3`?
Tau ThT inhib: -14%; Tau fibril FP: -1%; Tau fluor counter: -16%; USP1-UAF1 inh: -12%

Results for [O-]/[N+](=C/c1ccc(F)cc1)c1ccc(Cl)cc1 ?
Tau ThT inhib: 32µM*; Tau fibril FP: inconclusive; FBPA coupling cs: 0; Tau fluor counter: -24%; USP1-UAF1 inh: -9%

Results for CCOc1ccc2[nH]c3c(N4CCc5ccccc5C4)ncnc3c2c1 ?
Tau ThT inhib: inconclusive; Tau fibril FP: inconclusive; FBPA coupling cs: -2; Tau fluor counter: 14µM*[quencher]; USP1-UAF1 inh: inconclusive

Results for O=[N+]([O-])c1ccc(Cl)c(-c2ccc(/C=N/c3c(-c4ccco4)nc4ccccn34)o2)c1 ?
Tau ThT inhib: inconclusive; Tau fibril FP: 2%; FBPA coupling cs: -2; Tau fluor counter: -9%; USP1-UAF1 inh: -15%

What do the screens show for `O=C(Nc1ccc2ccccc2c1)c1ccc(Cl)cc1Cl`?
Tau ThT inhib: inconclusive; Tau fibril FP: -5%; FBPA coupling cs: 1; Tau fluor counter: -27%; USP1-UAF1 inh: -11%

What do the screens show for `CCOc1ccc(NC(=O)N(Cc2c[nH]c3ccccc23)C2CCCCC2)cc1`?
Tau ThT inhib: -5%; Tau fibril FP: -5%; Tau fluor counter: -14%; USP1-UAF1 inh: -16%

How did Cc1ccc2nc(COc3ccccc3NC(=O)COc3ccc(F)cc3)cc(=O)n2c1 do in these assays?
Tau ThT inhib: -6%; Tau fibril FP: -2%; Tau fluor counter: -6%; USP1-UAF1 inh: -8%

How did CC1(C)Cc2c(sc(NC(=O)COc3cccc4ccccc34)c2C#N)C(C)(C)N1 do in these assays?
Tau ThT inhib: -14%; Tau fibril FP: -2%; FBPA coupling cs: -2; Tau fluor counter: -17%; USP1-UAF1 inh: 18µM*

What do the screens show for `COc1ccc(-c2[nH]c(-c3ccc(F)cc3)nc2SCC(=O)NC2CCCC2)cc1`?
Tau ThT inhib: 8%; Tau fibril FP: 5%; FBPA coupling cs: -4; Tau fluor counter: -3%; USP1-UAF1 inh: -9%

How did Cc1ccc(NC(=S)/C(=C(\[O-])c2ccc(C)c([N+](=O)[O-])c2)[n+]2ccccc2)cc1C do in these assays?
Tau ThT inhib: inconclusive; Tau fibril FP: 11%; FBPA coupling cs: 2; Tau fluor counter: -20%

Screening data from PubChem.
